From PubChem
The full list was thinned out, with hits kept by preference.
Pf Dd2 inh – inhibitors of Plasmodium falciparum Dd2 growth; P. falciparum Dd2 growth, SYBR Green, 72 h; Potency, µM (doses to about 28.9 µM), inactives show at the top dose activity, negative = inhibition, usual class: inhibitors; 4.3% of 120,000 active; active = well fitted inhibition curve with a large enough effect;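 also: plate controls were DMSO vehicle for no effect and reference drug for full effect; nearly all actives have a fitted effect of over 65% in size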
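Readout: SYBR Green fluorescence, 485 nm excitation, 535 nm emission, after ~16 h lysis at 37C. Before that, Dd2-infected red cells (2.5% hematocrit) grew 72 h with compound, 29 uM top final concentration.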
Numbers without * were called inactive; i = inactive; [ ] = dose if it differs, or a comment. Potency is read from the fitted curve at half-maximal effect.

SMILES	Pf Dd2 inh
COc1ccc(CCNC(=O)c2ccc3c(c2)nc2n3CCC(C)C2)cc1OC (configuration not stated)	1%
Cc1ccc(-n2ncc(C(=O)Nc3ccc4c(c3)OCCO4)c2C2CCN(C(=O)OC(C)(C)C)CC2)cc1	-8%
O=C1CCN(S(=O)(=O)c2ccccc2)CCCN(C(=O)C2(c3ccccc3)CC2)CCN1	0.79µM*
O=C(Cc1ccsc1)Nc1cnc(-c2ccccc2)nc1	-4%
CC(=O)NC1CCN(C(=O)c2coc(COc3ccc4c(c3)OCO4)n2)C1 (configuration not stated)	4%
Cc1ccc(-c2nnc(Nc3cccc(Cl)c3)c3ccccc23)cc1S(=O)(=O)N1CCN(C)CC1	-5%
COc1ccc(-c2cc(-c3ccc(F)cc3OC)cn3cncc23)cc1	6.3µM*
O=C1N[C@H](CCC(=O)N2CCN(CCc3ccccn3)CC2)C(=O)Nc2ccccc21	5%
Cc1nn(-c2ccc(F)cc2)c(C)c1[C@@H]1C=C[C@@H](NC(=O)c2ccco2)C1	6.3µM*
O=C(NCc1cccc(Cl)c1)c1cc2ccc3cccnc3c2[nH]1	13µM*
O=C(NC1CCN(c2cc(-c3ccc(F)cc3)[nH]n2)CC1)c1ccc(F)c(Cl)c1	-8%
CC(C)(C)OC(=O)N1CC(NCc2ccccn2)C1	-1%[44.1 µM]
Cc1cccc(CC(=O)N2CCCC(c3nnnn3C)C2)c1 (configuration not stated)	26%
O=C(NC1CCCC1)NC1CCN(c2nc3ncccc3o2)CC1	1%[44.1 µM]
COc1ccc(C2Cn3cnc(C(=O)N4CCC(C(=O)Nc5ccc(C)cc5C)CC4)c3CO2)cc1 (configuration not stated)	-9%
CC(=O)N1CCCC1c1nc(C2CN(C(=O)c3ccsc3)C2)no1 (configuration not stated)	-19%
Cc1cccc(C(=O)N2CCCC(c3nc(C(C)C)no3)CCNC(=O)CC2)c1 (configuration not stated)	-10%
C[C@]1(CO)[C@H]2Cc3sc(NC(=O)c4ccc(F)cc4)nc3[C@@H](CC(=O)NC3CCCCC3)[C@]2(C)CC[C@H]1O	-10%
CCN1C(=O)c2ccccc2S(=O)c2ccc(C(=O)N3CCN(c4ccccc4)CC3)cc21 (configuration not stated)	i
O=C(c1cn[nH]c1-c1ccccc1)N1CC2CC(C1)[C@H]1CCCC(=O)N1C2 (some centres not stated)	-13%
Cc1ccc(CCNC(=O)c2ccc3c(Cl)c4c(nc3c2)CCCC4)cc1	-4%
O=C(C[C@@H]1O[C@H](CNC(=O)Nc2ccccc2)[C@@H](O)[C@H]1O)NCCN1CCOCC1	26%[44.1 µM]
COC(=O)[C@@H]1Cc2ncn(C(C)C)c2CN1S(=O)(=O)c1cccs1	-24%[44.1 µM]
CC(=O)N1CCN(c2nc(-c3c(C)noc3C)cc3cc(CN(C)C)oc23)CC1	7.9µM*
COc1ccc(-c2noc([C@@H]3CCCN3C(=O)COc3ccc(C)cc3)n2)cc1	i
SMILES	Pf Dd2 inh
Cc1noc(C)c1CC(=O)NCC1CCN(c2cc(-c3ccccc3)[nH]n2)CC1	i
CCN(CCCNC(=O)c1cc2c(=O)[nH]c3ccc(C)cc3c2s1)Cc1ccccc1	7.9µM*
Cc1ccc(-n2nc(C)c([C@@H]3C=C[C@@H](NC(=O)CC(C)(C)CC(=O)O)C3)c2C)cc1Cl	i
N#Cc1ccnc(-c2nnc3ccc(NC4CC4)nn23)c1	i
CCCC1=Nc2cc(C(=O)NCc3ccc(OC)cc3)ccc2Sc2ccc(C)cc21	-2%
COc1ccc(OC)c(CNC(=O)CCC[C@H]2NC[C@@H]3C[C@H]2CN(Cc2ccccc2)C3)c1	i
N#Cc1cc2c(nc1SCC(=O)Nc1ccc(Cl)c(C(F)(F)F)c1)C1CCN2CC1	5µM*
O=C1NCCOCCN(S(=O)(=O)c2cccc3nsnc23)[C@H]2CCC[C@@H]12	26%
Cc1ncsc1CN(Cc1ccccc1)C(=O)CCn1nnnc1CN1CCOCC1	-14%
COc1cccc(C2C(C(=O)Nc3ccccc3OC)=C(C)Nc3nc4ccccc4n32)c1 (configuration not stated)	7.1µM*
O=C(Cc1c[nH]c2ncc(-c3ccccc3F)cc12)NCc1cccnc1	-2%[44.1 µM]
CCCCOCCCNC(=O)c1c(C)noc1-c1ccc(OC(F)(F)F)cc1	i
COCCCN1CCCC2(CCN(C(=O)NCc3cccc(F)c3)C2)C1=O (configuration not stated)	-8%
O=C1c2cc(N3CCOCC3)nc(-c3cccc(CO)c3)c2CN1Cc1ccccc1	i
Cc1ccc(C(=O)NCC(=O)N2CCN(c3ccccn3)CC2)cc1	i
CCCNC(=O)NCC(=O)N1CCCCCNC(=O)CC1c1ccccc1 (configuration not stated)	-1%
COc1cccc(C(=O)N2CCOc3ccc(CN4CCCCC4)cc3C2)c1	i
O=C(Nc1cc(F)cc(F)c1)N1CCC(Oc2ncccc2C(=O)N2CCCCC2)C1 (configuration not stated)	i
COC(=O)c1cccc(C(=O)N2CCC(Cc3nc(-c4ccc(F)cc4)no3)CC2)c1	10µM*
Cc1cc(-c2cc3c(cn2)CN(Cc2ccc(C(F)(F)F)cc2)CCN3)ccn1	i
COCc1nnc(NC(=O)CN2CCN(c3nccnc3C#N)CC2)s1	i
COc1cc(C2CC(=O)c3c([nH]c(C(=O)OC4CCCC4)c3C)C2)cc(OC)c1OC (configuration not stated)	5.6µM*
CC1(C(=O)NCCc2ccccc2)CCCCC(=O)N1 (configuration not stated)	8%
COCc1cc(C[C@@H]2C[C@H](NCC3CC3)C2(C)C)no1	i
COC[C@@]12CC[C@@H](N3CCOCC3)C[C@H]1CCN(c1nccc(N)n1)C2	7%
SMILES	Pf Dd2 inh
COc1ccccc1OCCCN1CC[C@@](C)(O)[C@@H](O)C1	-16%
CCCCCC(=O)Nc1nc2c(s1)C[C@@H]1[C@](C)(CO)[C@H](O)CC[C@@]1(C)[C@@H]2CC(=O)NC1CCCCC1	i
Cc1ccccc1-c1nn(-c2ccc(F)cc2F)cc1CN1CCCC1CCO (configuration not stated)	7.9µM*
CCOC(=O)CCNC(=O)N1CCCC1c1noc(COc2ccc(F)cc2)n1 (configuration not stated)	35%
Cc1ccc(Cn2c(=O)n(CC3CCC(C(=O)N4CCC(C)CC4)CC3)c(=O)c3sccc32)cc1 (configuration not stated)	-24%
COc1ccc(-c2nc(C)nc3c2CN(C(=O)c2ccccc2)CC3)cc1	i
COc1ccc2ccc(OCc3nc(C(=O)NCc4csc(N)n4)co3)cc2c1	-20%
O=C(c1csc(N2CCN(c3ccccc3)CC2)n1)N1CCN(C2CCCCC2)CC1	i
Cn1ncc(N2CCC(CNC(=O)CN3CCOCC3)C2)cc1=O (configuration not stated)	18%
COc1cccc(C(=O)N2CCc3cc(OC)c(OC)cc3C2COc2ccc3c(C)cc(=O)oc3c2)c1 (configuration not stated)	8.9µM*
O=C(CCC1CCN(C(=O)c2ccccc2)CC1)NCCCN1CCOCC1	-9%
